Results published in PubChem BioAssay (NCI).
This is part of a sample that, as a whole, favours compounds with a hit. Of some 83,000 tested, about 20% had one in any assay.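 Interpretation: 100, growth as untreated; towards 0, rising growth inhibition; 0, no net growth; 0 to -100, cell death. Compounds scoring below 10 were considered active.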 Values without a mark were called inactive. The source made the active and inactive calls.

How the values were obtained:
Assay in all cases: NCI-60 one-dose screen, 48 h (100 = growth as untreated, 0 = no growth, -100 = all killed)
Conditions in all cases: 10 µM unless noted
NCI-H23 lung = test system: NCI-H23 lung
NCI-H226 lung = test system: NCI-H226 lung
NCI-H322M lung = test system: NCI-H322M lung
HOP-62 NSCLC = test system: HOP-62 NSCLC
NCI-H460 lung = test system: NCI-H460 lung
HOP-92 NSCLC = test system: HOP-92 NSCLC
NCI-H522 lung = test system: NCI-H522 lung
A549/ATCC NSCLC = test system: A549/ATCC NSCLC
786-0 renal = test system: 786-0 renal
COLO 205 colon = test system: COLO 205 colon
DU-145 prostate = test system: DU-145 prostate
K-562 leukemia = test system: K-562 leukemia
MALME-3M melanoma = test system: MALME-3M melanoma
MDA-MB-231 breast = test system: MDA-MB-231 breast
RXF 393 renal = test system: RXF 393 renal
SF-268 CNS = test system: SF-268 CNS
SF-295 CNS = test system: SF-295 CNS
SF-539 CNS = test system: SF-539 CNS
UACC-257 melanoma = test system: UACC-257 melanoma
M14 melanoma = test system: M14 melanoma

Structure (SMILES) | growth (NCI-H23 lung) | growth (NCI-H226 lung) | growth (NCI-H322M lung) | growth (HOP-62 NSCLC) | growth (NCI-H460 lung) | growth (HOP-92 NSCLC) | growth (NCI-H522 lung) | growth (A549/ATCC NSCLC) | growth (786-0 renal) | growth (COLO 205 colon) | growth (DU-145 prostate) | growth (K-562 leukemia) | growth (MALME-3M melanoma) | growth (MDA-MB-231 breast) | growth (RXF 393 renal) | growth (SF-268 CNS) | growth (SF-295 CNS) | growth (SF-539 CNS) | growth (UACC-257 melanoma) | growth (M14 melanoma)
CC(C)c1ccc(-n2c(=S)[nH]c3sc4c(c3c2=O)CCC(=O)C4)cc1 | 36.2% | 84.9% | 78% | 33.9% | 30.3% | -6.71% (active) | 6.26% (active) | 71.1% | 102% | 92.7% | 104% | 56.7% | 88.7% | 68.3% | 48.9% | 28.7% | 21.1% | 23.3% | 75.3% | 60.4%
O=C(Nc1nc(C(=O)N2CCN(C(c3ccccc3)c3ccccc3)CC2)cs1)c1ccc(NC2CCCCC2)c([N+](=O)[O-])c1 | 77.2% | 60.1% | 91.6% | 90.9% | 99.6% | 63.7% | 67.3% | 93.2% | 87.7% | 103% | 98.9% | 83.9% | 89.4% | 70.5% | 85% | 86.3% | 69.9% | 93.3% | 89.4% | 77.8%
CO[C@H](C(=O)[C@@H](O)[C@@H](C)O)[C@@H]1Cc2cc3cc(O[C@H]4C[C@@H](O[C@H]5C[C@@H](O)[C@H](O)C(C)O5)[C@H](O)C(C)O4)c(C)c(O)c3c(O)c2C(=O)[C@H]1O[C@H]1C[C@@H](O[C@H]2C[C@@H](O[C@H]3C[C@@H](OC)[C@H](O)C(C)O3)[C@@H](O)C(C)O2)C(O)(O)C(C)O1 (stereo not given in full) | 7.35% (active) | -20.8% (active) | 9.68% (active) | -3.61% (active) | 9.9% (active) | 9.37% (active) | -20.2% (active) | 3.64% (active) | 11.2% | -80% (active) | 19.5% | 12.1% | -36.8% (active) | 5.02% (active) | -57.9% (active) | 26.3% | 12.4% | -0.417% (active) | -20.5% (active) | 11.1%
O=C1/C(=C/c2ccc(Br)cc2)COc2ccc(O)c(O)c21 | 18.3% | 71% | 30.7% | -24.5% (active) | 12% | -33.4% (active) | -70.4% (active) | 20.6% | -70.4% (active) | 15.4% | 6.06% (active) | 5.3% (active) | -17.2% (active) | -4.69% (active) | -49.2% (active) | -36.7% (active) | 57.6% | -94.2% (active) | 9.86% (active) | 9.59% (active)
CC1(C)CC[C@]2(C(=O)N3CCOCC3)CC[C@]3(C)C(=CC[C@@H]4[C@@]5(C)C/C(=C/c6ccncc6)C(=O)C(C)(C)[C@@H]5CC[C@]43C)[C@@H]2C1 | 19.5% | -20.4% (active) | 40.9% | 19.8% | -21.8% (active) | -6.7% (active) | -1.2% (active) | 15.2% | 26.2% | -21.1% (active) | 21.7% | 6.99% (active) | -19.7% (active) | 33.9% | -36.8% (active) | 48.6% | 25.4% | -7.46% (active) | 14.8% | -8.66% (active)
Cc1ccc(/C=C(\C#N)C(=O)Nc2ncc(Cc3cc(Cl)ccc3Cl)s2)o1 | 67.1% | 90.1% | 47.3% | 41.6% | 30.6% | 77% | 48.6% | 39.8% | 46.9% | 102% | 60% | 24.6% | 54.3% | 76.4% | 38.3% | 44.2% | 5.34% (active) | 16.9% | 35.3% | 69.4%
Brc1ccc(-c2cnc3nonc3n2)cc1 | 68% | 100% | 94% | 105% | 96.7% | 86.9% | 66% | 91.9% | 84.2% | 71.3% | 87.7% | 38.7% | 53.9% | 69.1% | 74.5% | 87.1% | 91.4% | 94.8% | 66.9% | 80.1%
O=C(CCCCCCN1CC(=O)N2[C@@H](c3ccc(Cl)cc3)c3[nH]c4ccccc4c3C[C@H]2C1=O)NO | 71.3% | 90.2% | 70.3% | 66.4% | 67.6% | 15.3% | 38.2% | 93.6% | 83.9% | 75.3% | 73.4% | 29.7% | 37.2% | 50.9% | 72.7% | 91.2% | 80.6% | 63.5% | 79.7% | 59%
Cc1cccc(N2CCN(C(=S)c3ccc4c(c3)OCO4)CC2)c1 | 31.3% | 57.2% | 33.2% | 28.9% | 8.2% (active) | 74.4% | -25.2% (active) | 31.7% | 30.2% | -36% (active) | 11% | 14% | 21.8% | 45.3% | -15.1% (active) | 47.2% | 2.38% (active) | -26.9% (active) | 32.5% | -4.87% (active)
O=C(/C=C/c1ccc(Br)cc1)c1ccc(-n2cc(CN3CCN(c4cc5c(cc4F)c(=O)c(C(=O)O)cn5C4CC4)CC3)nn2)cc1 | 85.4% | 84.5% | 87.1% | 87.4% | 85.8% | 84.6% | 78.3% | 87.3% | 76.7% | 107% | 78.9% | 51.5% | 102% | 80.1% | 88.4% | 72.6% | 87.6% | 83% | 95.8% | 87%
C#CCn1cnc2c(Nc3cccc(NC(=O)CCl)c3)ncnc21 | 38.1% | 51.4% | 81.1% | 43.5% | 21.8% | 35.3% | -19.1% (active) | 44.8% | 49.2% | 18.6% | 43.6% | 13.2% | 34.4% | 18.4% | 54.6% | 35.3% | 59.7% | 45.4% | 28.4% | 24.4%
CC/C=C1/C(=O)C=C[C@@H]1C/C=C\CCCC(=O)OC | 74.8% | 88.1% | 108% | 90.5% | 97.9% | 91.3% | -38.3% (active) | 90.2% | 82.5% | 97.3% | 77.1% | 4.34% (active) | 56.3% | 28.7% | 103% | 79.7% | 88.7% | 108% | 73.1% | 50.5%
COc1ccc(C(c2cc(OC)c(OC)c(OC)c2)N2CCN(Cc3ccccc3)CC2)cc1 (stereo not given) | 88.5% | 85.4% | 65.1% | 69.7% | 74.4% | 70.6% | 52.4% | 78.4% | 82.6% | 61.8% | 102% | 26.4% | 74.8% | 71% | 72.3% | 86.4% | 68.7% | 81.2% | 84.2% | 52.8%
COc1cc(C(=O)C(=O)c2cc(OC)c(O)c(OC)c2)cc(OC)c1O | 101% | 91% | 94.4% | 93.2% | 101% | 91.7% | 89.6% | 99.5% | 103% | 105% | 119% | 122% | 103% | 97.2% | 104% | 99.3% | 109% | 97.1% | 98.3% | 104%
Cc1cc(N2CCCCC2)nc(N2CCN(CC(=O)Nc3ccc4c(ccn4Cc4ccccc4)c3)CC2)n1 | 59.2% | 65.1% | 83% | 67.1% | 56.5% | 23.6% | 65.1% | 49.2% | 68.6% | 48.2% | 79.6% | 35.4% | 70.4% | 64.3% | 36.2% | 80.5% | 42.9% | 80.3% | 71% | 50.9%
